Experimental data taken from the antibiotic and cytotoxicity screens of Wong et al. (2023).
Screen size: about 39,000 compounds; about 3,300 (8.5%) were called active. Many of the other results were omitted from the sample, so actives are more common in it than they were.

Each compound was assayed on HepG2 (assay: cytotoxicity call (relative viability < 0.9)). Conditions: 10 µM.

SMILES	cytotoxicity call
COc1ccc(CCNC(=O)c2cc3c(=O)n4cccc(C)c4nc3n(CCCN3CCOCC3)c2=N)cc1	active
C[C@H]1CN([C@@H](C)CO)C(=O)Cc2cc(NC(=O)Nc3cccc4ccccc34)ccc2O[C@@H]1CN(C)S(=O)(=O)c1ccc(Cl)cc1	inactive
C[C@H](CO)N1C[C@H](C)[C@@H](CN(C)S(=O)(=O)c2ccccc2)Oc2ncc(-c3cccc(C(=O)N(C)C)c3)cc2C1=O	inactive
CC(C)N1C[C@@H](C)[C@H](CN(C)S(=O)(=O)c2ccc(F)cc2)OCCCC[C@H](C)Oc2ccc(NC(=O)Nc3ccccc3)cc2C1=O	inactive
CO[C@H]1O[C@H](COC(=O)NCCCCCC(=O)NO)[C@@H](OC(=O)c2ccccc2)[C@H](OC(=O)Nc2ccccc2-c2ccccc2)[C@@H]1OC(=O)Nc1ccccc1-c1ccccc1	active
COc1ccc([C@@H]2CC=CC[C@@H](C)Oc3ccccc3C(=O)N(C)[C@H](Cc3ccccc3)C(=O)N2)c(OC)c1	inactive
O=C(C[C@@H]1CC[C@H]2[C@@H](COC[C@H](O)CN2C(=O)Nc2ccc(C(F)(F)F)cc2)O1)NCCc1ccncc1	inactive
C[C@@H]1CN([C@H](C)CO)C(=O)c2cc(NS(=O)(=O)c3ccccc3)ccc2O[C@H]1CN(C)S(C)(=O)=O	active
C[C@@H]1CCCCO[C@@H](CN(C)C(=O)Nc2ccccc2)[C@@H](C)CN([C@@H](C)CO)C(=O)c2cc(NC(=O)CCC(F)(F)F)ccc2O1	inactive
Cc1noc(C)c1S(=O)(=O)Nc1ccc2c(c1)CC(=O)N([C@H](C)CO)C[C@@H](C)[C@H](CN(C)S(=O)(=O)c1ccc(Cl)cc1)O2	inactive
Cn1c(=O)[nH]c2nnc(-c3ccccn3)nc2c1=O	inactive
C[C@@H]1CN([C@@H](C)CO)C(=O)c2cc(NS(=O)(=O)c3ccccc3)ccc2O[C@H]1CN(C)Cc1ccc(Oc2ccccc2)cc1	inactive
C[C@H]1CN([C@@H](C)CO)C(=O)Cc2cc(NC(=O)Cn3cnnn3)ccc2O[C@H]1CN(C)Cc1ccc(C(=O)Nc2ccccc2N)cc1	inactive
C[C@@H]1CN([C@H](C)CO)S(=O)(=O)c2ccc(C#CC3CC3)cc2O[C@H]1CN(C)C(=O)C1CCCCC1	inactive
COc1ccc(C[C@H]2c3cc(OC)c(OC)cc3CC[N@+]2(C)CCC(=O)OCCCCCOC(=O)CC[N@+]2(C)CCc3cc(OC)c(OC)cc3[C@@H]2Cc2ccc(OC)c(OC)c2)cc1OC	inactive
O=C(c1cccs1)N1c2ccccc2Sc2ccccc21	inactive
C=CCC[C@@H](Cc1ccc(F)cc1)C(=O)OC[C@@H](NC(=O)[C@H](CC=C)CC(=O)N(CCO)Cc1ccccc1)c1ccccc1	inactive
C[C@H]1CN([C@@H](C)CO)C(=O)c2cccc(NC(=O)c3nc4ccccc4s3)c2O[C@H]1CN(C)C(=O)Nc1cccc2ccccc12	inactive
C[C@H]1CCCCO[C@H](CN(C)C(=O)C2CCCCC2)[C@@H](C)CN([C@@H](C)CO)C(=O)c2cc(NC(=O)Nc3ccc(C(F)(F)F)cc3)ccc2O1	inactive
O=c1nc(NCCN2CCOCC2)cn[nH]1	inactive
C[C@@H]1CCCCO[C@H](CN(C)Cc2ccc3c(c2)OCO3)[C@@H](C)CN([C@H](C)CO)C(=O)c2cc(NC(=O)Cc3ccccc3)ccc2O1	inactive
Cc1noc(C)c1S(=O)(=O)Nc1ccc2c(c1)CC(=O)N([C@H](C)CO)C[C@H](C)[C@H](CN(C)Cc1ccc(-c3ccccc3)cc1)O2	inactive
COc1ccc(C(=O)Nc2ccc3c(c2)C(=O)N(C)[C@H]2CC[C@@H](CC(=O)NCC4CC4)O[C@H]2CO3)cc1	inactive

SMILES	cytotoxicity call
COc1cccc(NC(=O)N[C@@H]2CC[C@@H](CC(=O)N3CCN(C)CC3)O[C@@H]2CO)c1	active
CCN(CC)Cc1ccc(Nc2ccnc3cc(Cl)ccc23)cc1O.Cl.Cl	active
C[C@H](CO)N1C[C@H](C)[C@H](CN(C)Cc2ccccc2)OCCCC[C@H](C)Oc2ccc(NS(=O)(=O)c3ccc(Cl)cc3)cc2C1=O	inactive
O=S1(=O)CC[C@H](N[C@H]2CCS(=O)(=O)C2)C1	inactive
C[C@@H]1CCCCO[C@H](CN(C)S(=O)(=O)c2ccccc2)[C@@H](C)CN([C@H](C)CO)C(=O)c2cc(NS(=O)(=O)c3cn(C)cn3)ccc2O1	inactive
CCN(CC)CCNc1nc(=O)[nH]nc1C	inactive
CC(=O)OC1CCC2(C)C(CCC3(C)C2CCC24OC(=O)C5(CCC(C)C(C)C52)CCC34C)C1(C)C (stereo unspecified)	inactive
O=C(N[C@@H](c1ccc(F)cc1)c1ccc2ccccc2n1)C1CCN(CCOc2ccc(F)cc2)CC1	active
C[C@@H]1CN([C@@H](C)CO)S(=O)(=O)c2ccc(C#Cc3ccccc3)cc2O[C@H]1CN(C)C(=O)CN(C)C	inactive
CO[C@H]1CN(C)C(=O)c2cc(NS(C)(=O)=O)ccc2OC[C@@H](C)N(C(=O)CN(C)C)C[C@@H]1C	inactive
CN1C(=O)c2cc(NC(=O)c3cccs3)ccc2OC[C@H]2O[C@H](CC(=O)NCCN3CCCCC3)CC[C@H]21	inactive
CNC[C@@H]1OCCCC[C@@H](C)Oc2ccc(NC(=O)c3ccncc3)cc2C(=O)N([C@H](C)CO)C[C@@H]1C	inactive
COc1ccc([C@@H](N)c2ccccc2)cc1	inactive
CC(C)CC(=O)N[C@H](C(=O)N[C@H](C(=O)N[C@@H](CC(C)C)[C@@H](O)CC(=O)N[C@@H](C)C(=O)N[C@@H](CC(C)C)[C@@H](O)CC(=O)O)C(C)C)C(C)C	inactive
C[C@H](CO)N1C[C@H](C)[C@@H](CN(C)S(=O)(=O)c2ccc(F)cc2)Oc2ccc(NC(=O)Cc3ccccc3)cc2CC1=O	inactive
Cc1cc(C(=O)Nc2cccc3c2O[C@H](CN(C)C(=O)NC2CCCCC2)[C@@H](C)CN([C@@H](C)CO)C3=O)n(C)n1	inactive
C[C@@H]1CCCCO[C@H](CN(C)C(=O)C2CCCCC2)[C@H](C)CN([C@@H](C)CO)C(=O)c2cc(NC(=O)Nc3ccc(C(F)(F)F)cc3)ccc2O1	inactive
O=C(C[C@@H]1C=C[C@H](NC(=O)c2cccc(F)c2)[C@H](CO)O1)NCCN1CCCC1	inactive
C[C@H]1CN([C@@H](C)CO)S(=O)(=O)c2ccc(C3=CCCC3)cc2O[C@@H]1CN(C)C(=O)Cc1ccncc1	inactive
Cc1noc(C)c1S(=O)(=O)N(C)C[C@H]1Oc2c(NC(=O)C3CCCCC3)cccc2C(=O)N([C@H](C)CO)C[C@H]1C	inactive
COc1c2occc2c(OC)c2c(=O)cc(C)oc12	active
C[C@H]1CN([C@@H](C)CO)C(=O)c2cccc(NC(=O)c3ccc(-c4nccs4)cc3)c2O[C@H]1CN(C)C(=O)Nc1cccc2ccccc12	inactive
O=C(C[C@H]1C=C[C@H](NC(=O)c2ccncc2)[C@H](CO)O1)NCc1ccncn1	inactive
